Bioassay records: PubChem, National Center for Advancing Translational Sciences (NCATS)
Only some compounds are listed: those with a hit (about 2.7% of all), similar ones and a draw of the others.
pAkt inh: HTS Assay for Inhibitors of Akt Phophorylation: Primary Screen | Neuro2A IGF-stimulated pAkt S473 HTRF, 20 min; active compounds read low | activity change, % for hits at 50 µM | hit rate 0.32% among 360,000 | AID 651550, 2012; in the data active means activity change below about -80%; inconclusive means mostly about -51% to -80%
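Neuro2A cells in DMEM with 0.5% FBS, overnight at 37 deg C, given compound at single 50 µM final, then IGF (6 nM final) for 20 min at 37 deg C. Lysed; phospho-Akt Ser473 by HTRF after 24 h, 665/615 ratio.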
gsp ag: qHTS for Agonist of gsp, the Etiologic Mutation Responsible for Fibrous Dysplasia/McCune-Albright Syndrome: qHTS; gsp mutant cells, cAMP HTRF, 30 min; AID 624287, 2012; hit rate 0.13% among 340,000; Potency, µM (series often up to 76.9 µM), usual class: activators; active means well fitted activation curve with a large enough effect; inconclusive means small, poorly fitted or top-dose-only effect, or another doubt; inactive means no such curve, though single readings can be large or run the other way; cell line not stated here;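 further: phosphodiesterase inhibitor Ro 20-1724 added with compounds to block cAMP breakdown; nearly all actives have a fitted effect of over 60% in size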
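Cells stably selected in G418 were plated at 2000/well, grown 16-24 hr, then given compounds in DMSO with the PDE inhibitor […] (300 uM solution added) for 30 min at 37C; cAMP was read by HTRF.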
gsp antagonist: qHTS for Antagonists of gsp, the Etiologic Mutation Responsible for Fibrous Dysplasia/McCune-Albright Syndrome: qHTS; gsp-mutant cells, cAMP HTRF, 30 min; Potency, µM (series often up to 76.9 µM), most hits filed as inhibitors; hit rate 0.4% among 340,000; AID 624288, 2012; calls by dose curve; cell line not stated here;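 further: intracellular cAMP measured with PDE inhibitor Ro 20-1724 present during compound exposure; nearly all actives have a fitted effect of over 65% in size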
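HTRF cAMP measurement after 30 min RT detection following 30 min, 37C compound treatment alongside […] (added as 300 uM solution) in G418-selected cells seeded at 2000/well and grown 16–24 h.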
ClpP mod: qHTS Assay for Activators of ClpP; purified B. subtilis ClpP, FRET peptide cleavage, 20 min; AID 651965, 2013; Potency, µM (highest dose often 57.5 µM); hit rate 1.9% among 340,000; active means well fitted falling curve with a large enough effect; inconclusive means small, poorly fitted or top-dose-only effect; inactive means no such curve, though single readings can be large or run the other way; further: the source files actives as falling curves though it sought activators and does not explain the sign; nearly all actives have a fitted effect of over 65% in size
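ClpP 10 microg/mL final, pH 8 Tris/KCl buffer with BSA, glycerol, Tween-20; compound pinned in; FRET-FV substrate; RT 20 min; Ex320/Em430; ΔFRET vs ADEP 5.8 microM, DMSO, no enzyme.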
RXFP1 agonist: qHTS Assay for Agonists of the Relaxin Receptor RXFP1 | Relaxin receptor 1 (Homo sapiens), Q9HBX9 | HEK293T-RXFP1 cAMP TR-FRET, 30 min; response scale: percent of porcine relaxin response, buffer zero | Potency, µM (doses to about 57.5 µM), most hits filed as activators | hit rate 0.3% among 370,000; active means well fitted activation curve with a large enough effect; inconclusive means small, poorly fitted or top-dose-only effect; further: nearly all actives have a fitted effect of over 60% in size
Target sequence (Q9HBX9 whole entry, looked up): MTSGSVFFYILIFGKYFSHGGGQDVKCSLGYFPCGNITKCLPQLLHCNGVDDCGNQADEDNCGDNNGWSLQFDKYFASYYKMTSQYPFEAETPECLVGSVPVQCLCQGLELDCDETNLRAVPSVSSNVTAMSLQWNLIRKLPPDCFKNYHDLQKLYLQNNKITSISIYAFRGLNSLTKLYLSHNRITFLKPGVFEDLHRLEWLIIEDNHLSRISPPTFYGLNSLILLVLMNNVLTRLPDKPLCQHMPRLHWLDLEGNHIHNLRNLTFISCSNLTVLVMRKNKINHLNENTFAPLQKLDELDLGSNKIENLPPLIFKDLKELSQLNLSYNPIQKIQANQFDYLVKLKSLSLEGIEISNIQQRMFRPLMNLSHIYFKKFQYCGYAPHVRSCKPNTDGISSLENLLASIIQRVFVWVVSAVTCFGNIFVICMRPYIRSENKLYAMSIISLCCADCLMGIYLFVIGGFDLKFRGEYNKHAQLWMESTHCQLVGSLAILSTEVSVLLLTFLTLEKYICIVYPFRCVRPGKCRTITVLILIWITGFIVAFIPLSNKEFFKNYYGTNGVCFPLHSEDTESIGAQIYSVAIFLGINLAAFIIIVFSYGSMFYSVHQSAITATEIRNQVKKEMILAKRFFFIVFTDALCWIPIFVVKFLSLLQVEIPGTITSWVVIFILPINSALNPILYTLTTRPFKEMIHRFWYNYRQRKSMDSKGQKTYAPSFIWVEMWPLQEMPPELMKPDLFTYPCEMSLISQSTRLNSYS
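HEK293T cells stably expressing RXFP1 were pretreated with the PDE4 inhibitor Ro 20174, exposed to compounds for 30 min at 37C, lysed, and cAMP was read by TR-FRET. Data normalized to buffer (basal) and 29 nM porcine relaxin (100%).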
RXFP1 antagonist: qHTS Assay for Antagonists of the Relaxin Receptor RXFP1; HEK293-RXFP1, relaxin-stimulated cAMP HTRF, 30 min; active compounds read low; Relaxin receptor 1 (Homo sapiens), Q9HBX9; activity change, negative = inhibition, % at 57.5 µM; hit rate 0.59% among 350,000; AID 1259400, 2018;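 active means activity change of -60% or lower, but not beyond a set lower limit; inconclusive means change between -60% and -40%, or beyond the set limit; inactive means change above -40%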
Numbers stand for hits; [ ] = remark or other dose.

Results for OCCCc1nc2n(n1)C(c1cccs1)C=C(c1ccc(Br)cc1)N2 (configuration not stated) ?
RXFP1 agonist: inactive

What do the screens show for `Cc1ccc(CNc2cnccn2)cc1`?
pAkt inh: inactive; gsp ag: inactive; gsp antagonist: inactive; ClpP mod: 14.1µM; RXFP1 agonist: inactive; RXFP1 antagonist: inactive

What do the screens show for `CCn1c2ccccc2c2cc(/C=N/n3cnnc3)ccc21`?
pAkt inh: inactive; gsp ag: inactive; gsp antagonist: inactive; ClpP mod: 25.1µM; RXFP1 agonist: inactive; RXFP1 antagonist: inactive

Results for O=C(c1cccc(S(=O)(=O)Nc2ccc(F)cc2)c1)N1CCOCC1 ?
pAkt inh: inactive; gsp ag: inactive; gsp antagonist: inactive; ClpP mod: inactive; RXFP1 agonist: inactive; RXFP1 antagonist: inactive

What do the screens show for `Cc1ccc(S(=O)(=O)N(CC(=O)Nc2ccc(Cl)c([N+](=O)[O-])c2)C2CCCCC2)cc1`?
pAkt inh: inactive; gsp ag: inactive; gsp antagonist: inactive; ClpP mod: 28µM; RXFP1 agonist: inactive; RXFP1 antagonist: inactive

What do the screens show for `COc1ccc(NC(=O)CN(C)C(=O)c2cc(S(=O)(=O)N3CCCCCC3)ccc2OC)cc1`?
pAkt inh: inactive; gsp ag: inactive[15.4 µM]; gsp antagonist: inactive; RXFP1 agonist: inactive; RXFP1 antagonist: -72

Results for Cc1ccc(NC(=O)C(C)OC(=O)c2ccc(Cl)nc2)cc1S(=O)(=O)N1CCOCC1 (configuration not stated) ?
pAkt inh: inactive; gsp ag: inactive; gsp antagonist: inactive; ClpP mod: 28µM; RXFP1 agonist: inactive; RXFP1 antagonist: inactive

Results for Cc1ccc(S(=O)(=O)N(C)c2ccc(OCC(=O)OCc3cccc(Br)c3)cc2)cc1 ?
pAkt inh: inactive; gsp ag: inactive; gsp antagonist: inactive; ClpP mod: inactive; RXFP1 antagonist: inactive

What do the screens show for `Cc1ccc(C(=O)NCCN(C)C)cc1C`?
pAkt inh: -107%; gsp ag: inactive; gsp antagonist: inactive; ClpP mod: inactive; RXFP1 agonist: inactive; RXFP1 antagonist: inactive

How did O=C(NC(=S)Nc1cccc(O)c1)C12CC3CC(CC(C3)C1)C2 do in these assays?
pAkt inh: inactive; gsp ag: inactive; ClpP mod: inactive; RXFP1 antagonist: inactive

Results for N#CCSc1nnc2sc3ccccc3n12 ?
pAkt inh: inactive; gsp ag: inconclusive; gsp antagonist: inactive; ClpP mod: inactive; RXFP1 agonist: inactive

How did [S-]C(=Nc1ccc(Cl)cc1)N[n+]1ccccc1 do in these assays?
pAkt inh: inactive; gsp ag: inactive; gsp antagonist: inactive; ClpP mod: 28µM; RXFP1 agonist: inactive

Results for COc1ccccc1CNC(=O)CSc1ccc(-c2sc(-c3ccccc3)nc2C)nn1 ?
ClpP mod: 28µM; RXFP1 agonist: inactive; RXFP1 antagonist: inactive

What do the screens show for `COc1ccc(C2C(C(=O)Nc3cccnc3)=C(C)Nc3nc(-c4ccc(OC)c(OC)c4)nn32)cc1` (configuration not stated)?
ClpP mod: inactive; RXFP1 agonist: inactive; RXFP1 antagonist: inactive

How did COc1ccc(OC)c(-n2nnnc2SCC(=O)Nc2ccc3c(c2)OCCO3)c1 do in these assays?
pAkt inh: inactive; gsp ag: 11.2µM; gsp antagonist: inactive; ClpP mod: inactive; RXFP1 agonist: inactive; RXFP1 antagonist: inactive

How did O=C(NCc1ccccc1)C(c1ccncc1)n1c(=O)c(-c2cc3ccccc3[nH]2)nc2ccccc21 (configuration not stated) do in these assays?
pAkt inh: inactive; ClpP mod: inactive

What do the screens show for `COc1ccc(C2=Nc3ccccc3N(C(=O)c3ccc4c(c3)OCO4)C2C(=O)NCc2ccccc2)cc1` (configuration not stated)?
pAkt inh: inactive; ClpP mod: inactive

Results for Nc1ccc(-c2cnc(N)c(C(=O)c3cccnc3)n2)cn1 ?
pAkt inh: inactive; gsp ag: inconclusive; gsp antagonist: inactive; ClpP mod: inactive

Results for N#Cc1c(Cl)cccc1N1CCSCC1 ?
pAkt inh: inactive; ClpP mod: inactive

Results for COc1ccc(NC(=O)CN(C)C(=O)c2sc3cc(Cl)ccc3c2Cl)cc1 ?
pAkt inh: inactive; gsp ag: inconclusive; gsp antagonist: inactive; ClpP mod: 28µM; RXFP1 agonist: inactive; RXFP1 antagonist: inactive

What do the screens show for `O=C(COc1ccccc1)N1c2ccccc2Sc2ccccc21`?
pAkt inh: inactive; gsp ag: inactive; gsp antagonist: inactive; ClpP mod: 16µM; RXFP1 agonist: inactive; RXFP1 antagonist: inactive

Results for Cc1nn(C)cc1/C=C(/C#N)C(N)=O ?
pAkt inh: inactive; gsp ag: inactive; gsp antagonist: inactive; ClpP mod: 15.8µM; RXFP1 agonist: inactive; RXFP1 antagonist: inactive

Results for CCCCCNC(=O)C(c1ccccc1)n1c(=O)c(-c2cc3ccccc3[nH]2)nc2ccccc21 (configuration not stated) ?
pAkt inh: inactive; ClpP mod: inconclusive

How did O=C(O)CCC(=O)Nc1ccc(C(=O)OCC(=O)c2ccc(Cl)cc2Cl)cc1 do in these assays?
pAkt inh: inactive; gsp ag: inactive; gsp antagonist: inactive; RXFP1 agonist: inactive; RXFP1 antagonist: -67

Results for Cc1ccc(CN2C(=O)CSC(C)C2=O)cc1 (configuration not stated) ?
pAkt inh: inactive; gsp ag: inactive; gsp antagonist: inactive; RXFP1 agonist: inactive; RXFP1 antagonist: inactive

What do the screens show for `O=C1CCCN1CCCNS(=O)(=O)c1ccc(F)c(F)c1`?
pAkt inh: inactive; gsp ag: inactive; gsp antagonist: inactive; ClpP mod: inactive; RXFP1 agonist: inactive; RXFP1 antagonist: inactive

How did O=c1c(Cl)c(O)c2cccc3c4ccccc4n1c23 do in these assays?
pAkt inh: inactive; gsp ag: inactive; gsp antagonist: inactive; ClpP mod: 14µM; RXFP1 agonist: inactive; RXFP1 antagonist: inactive

Results for Nc1ncn([C@@H]2O[C@H](CO)[C@@H](O)[C@H]2O)c(=O)n1 ?
pAkt inh: inactive; gsp antagonist: inactive; ClpP mod: inactive; RXFP1 agonist: inactive; RXFP1 antagonist: inactive
